This is an account of results in ChEMBL document CHEMBL4513146, “CO-ADD screening of Karazin Kharkiv National University (Ukraine) compounds”.

Molecules are shown by their SMILES. Potency and affinity values are given separately.

One test relates to Klebsiella pneumoniae. The following applies: Concentration 32 ug.mL-1;; ASSAY_TEST Inhibition of Bacterial Growth; detection method Absorption (OD600); MEDIA CAMHB; plate type 384well; NBS; CORNING #3640; time 18 hr.
For a further test, the system named is Candida albicans. The following applies: Concentration 32 ug.mL-1; ASSAY_TEST Inhibition of Fungal Growth; detection method Absorption (OD530).
In the next test the test system is Cryptococcus neoformans. The following applies: Concentration 32 ug.mL-1; ASSAY_TEST Inhibition of Fungal Growth; detection method Resazurin; Absorption (OD600-OD570); plate type 384well; NBS; CORNING #3640. On the technique in general: Resazurin is reduced to fluorescent resorufin, in cell work by metabolically active cells.

The Inhibition is the change of the read-out against control, counted positive when it falls. With `Cc1ccc(C)c(CSc2nnc3c(=O)n(-c4ccc(F)c(F)c4)ccn23)c1`, the Inhibition in the test with Klebsiella pneumoniae is reported as -0.25%; in the test with Candida albicans, 0.45%; in the test with Cryptococcus neoformans, -4.36%.

As for `COc1ccccc1-n1ccn2c(SCc3cc(C)ccc3C)nnc2c1=O`, the Inhibition was 16.48% in the test with Klebsiella pneumoniae, 0.1% in the test with Candida albicans and -7.82% in the test on Cryptococcus neoformans.

In the case of `Cc1ccccc1Oc1nccn2c(=O)n(CC(=O)Nc3ccc(C#N)cc3)nc12`, the Inhibition with Klebsiella pneumoniae is given as 13.8%; in the test on Candida albicans, -1.85%; in the test on Cryptococcus neoformans, -9.67%.

On to `CCCCN(C)c1ccc2nnc(CCc3nc(-c4ccc(C(F)(F)F)cc4)no3)n2n1`, for which the results for the Inhibition in the test on Klebsiella pneumoniae, with Candida albicans and in the test on Cryptococcus neoformans were 5.43%, 2.75% and -13.06%, respectively.

Turning to `Cc1cc2nn(CC(=O)NCc3ccc4c(c3)OCO4)c(=O)n2c(Nc2ccccc2C)n1`, the Inhibition is 10.7% in the test with Klebsiella pneumoniae, 2.64% in the test on Candida albicans and -19.18% with Cryptococcus neoformans.

As for `Cc1cc(C)c(NC(=O)Cn2nc3c4c5c(sc4ncn3c2=O)CCCC5)c(C)c1`, the results for the Inhibition in the test on Klebsiella pneumoniae, in the test on Candida albicans and in the test on Cryptococcus neoformans were 7.2%, 39.7% and -18.32%, respectively.

On to `O=c1n(Cc2cccc(C(F)(F)F)c2)nc2ccc(S(=O)(=O)N3CCCCC3)cn12`, for which the Inhibition with Klebsiella pneumoniae was 10.15%; with Candida albicans, 0.06%; in the test on Cryptococcus neoformans, -10.55%.

With `COc1ccc(NC(=O)Cn2nc3c4cc(-c5ccc(F)cc5)nn4ccn3c2=O)c(OC)c1`, the Inhibition in the test with Klebsiella pneumoniae is given as 14.79%; with Candida albicans it was 2.08%; in the test on Cryptococcus neoformans, -15.48%.

Take `COC(=O)c1ccc(NC(=O)Cn2c(=O)c3nnc(C(C)C)n3c3ccccc32)cc1`: the Inhibition was 11.69% in the test on Klebsiella pneumoniae, -0.03% with Candida albicans and -26.77% in the test with Cryptococcus neoformans.

With `Cc1cc(C)cc(Oc2nccn3c(=O)n(CC(=O)Nc4cccc(Cl)c4)nc23)c1`, the Inhibition in the test on Klebsiella pneumoniae was 0.09%; in the test with Candida albicans it was 0.52%; in the test on Cryptococcus neoformans, -3.38%.
